Test results taken from PubChem BioAssay (NCATS).
Records with an inconclusive call do not appear. A call without a number means that no potency is given here. Calls of active or inactive are those of the source. Unless noted, the call rests on the fitted dose curve; in most records, active means well fitted curve in the direction sought with a large enough effect; inconclusive means small, poorly fitted or top-dose-only effect, or another doubt; inactive means no such curve, though single readings can be large; an effect the other way counts as inactive or inconclusive.

Target: 3',5'-cyclic-AMP phosphodiesterase 4B (Homo sapiens) (UniProt Q07343)
Sequence (Q07343 whole entry, looked up): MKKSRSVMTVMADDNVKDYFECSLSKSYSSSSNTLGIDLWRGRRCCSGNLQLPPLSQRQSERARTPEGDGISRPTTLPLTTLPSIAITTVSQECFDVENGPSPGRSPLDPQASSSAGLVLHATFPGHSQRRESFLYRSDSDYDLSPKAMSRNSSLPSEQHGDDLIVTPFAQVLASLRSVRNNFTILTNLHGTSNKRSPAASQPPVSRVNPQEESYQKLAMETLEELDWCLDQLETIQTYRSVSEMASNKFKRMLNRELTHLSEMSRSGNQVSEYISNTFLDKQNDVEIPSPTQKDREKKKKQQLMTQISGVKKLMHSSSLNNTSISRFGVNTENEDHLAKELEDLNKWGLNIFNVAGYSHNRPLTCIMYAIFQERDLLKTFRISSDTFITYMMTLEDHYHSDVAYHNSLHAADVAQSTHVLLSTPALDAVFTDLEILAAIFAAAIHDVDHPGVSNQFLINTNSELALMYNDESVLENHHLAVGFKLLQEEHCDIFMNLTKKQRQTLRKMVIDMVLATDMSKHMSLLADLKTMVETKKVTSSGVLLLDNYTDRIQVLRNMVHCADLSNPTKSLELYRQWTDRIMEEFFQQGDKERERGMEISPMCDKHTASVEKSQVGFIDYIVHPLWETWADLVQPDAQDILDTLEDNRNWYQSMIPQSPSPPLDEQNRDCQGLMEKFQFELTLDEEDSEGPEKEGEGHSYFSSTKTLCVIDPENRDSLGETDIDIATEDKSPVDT
Experiment: qHTS Assay for Inhibitors of PDE-IV (AID 607; active means well fitted activation curve with a large enough effect in the main read-out, with a control signal flat, not every such curve was filed as active)
Conditions: HEK293 ACTOne CNG channel cells, membrane potential fluorescence; series mostly up to 22.9 µM
How it was run: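 HEK293 ACTOne cells with CNG channel (1000/well), endogenous PDE4; membrane potential dye, compounds up to 22.9 uM final. Fluorescence Ex 535/Em 590; RO 20-1724 (100 uM final) as reference.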

| SMILES | outcome |
| --- | --- |
| CNC(=O)[C@@H]1C[C@H]1[C@@H](NP(=O)(c1ccccc1)c1ccccc1)c1ccccc1 | inactive |
| O=C1C[C@@H]2OCC=C3CN4CC[C@]56c7ccccc7N1[C@H]5[C@@H]2[C@H]3C[C@@H]46 | inactive |
| COC(=O)[C@@H]1C[C@H]1[C@@H](NP(=O)(c1ccccc1)c1ccccc1)c1ccccc1 | inactive |
| COC(=O)[C@@]1(Cc2ccccc2)[C@H]2c3cc(C(=O)N(C)C)n(C)c3C[C@H]2CN1C(=O)c1ccccc1 | inactive |
| CCCc1cc2c(n1Cc1ccco1)C(C)C1CN(C(=O)c3ccccc3)C(C)(C(=O)OC)C21 (configuration not stated) | inactive |
| CNC(=O)[C@H]1C[C@@H]1[C@H](NP(=O)(c1ccccc1)c1ccccc1)c1ccccc1 | inactive |
| O=C(Oc1ccc([N+](=O)[O-])cc1)N1CCC(N2CCCCC2)CC1 | inactive |
| COC(=O)[C@@]1(Cc2ccccc2)[C@H]2c3cc(C(=O)N(C)C)[nH]c3C[C@H]2CN1C(=O)c1ccccc1 | inactive |
| COC(=O)[C@@H]1C[C@@H]1[C@@H](NP(=O)(c1ccccc1)c1ccccc1)c1ccccc1 | inactive |

Target: Cytochrome P450 3A4 (Homo sapiens) (UniProt P08684)
Sequence (P08684 whole entry, looked up): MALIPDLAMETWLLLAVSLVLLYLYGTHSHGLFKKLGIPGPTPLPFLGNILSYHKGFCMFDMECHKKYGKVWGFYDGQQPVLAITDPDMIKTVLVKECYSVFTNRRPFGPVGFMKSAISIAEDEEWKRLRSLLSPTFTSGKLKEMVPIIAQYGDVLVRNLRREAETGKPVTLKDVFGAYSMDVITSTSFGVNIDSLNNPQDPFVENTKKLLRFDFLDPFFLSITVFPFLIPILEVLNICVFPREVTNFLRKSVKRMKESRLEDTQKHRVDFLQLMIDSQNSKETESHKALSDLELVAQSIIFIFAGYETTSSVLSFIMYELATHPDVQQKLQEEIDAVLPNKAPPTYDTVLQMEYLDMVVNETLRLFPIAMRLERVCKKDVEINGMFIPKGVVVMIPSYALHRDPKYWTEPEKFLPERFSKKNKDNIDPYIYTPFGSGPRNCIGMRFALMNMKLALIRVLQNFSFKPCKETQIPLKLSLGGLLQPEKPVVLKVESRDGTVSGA
Experiment: qHTS Assay for Inhibitors and Substrates of Cytochrome P450 3A4 (AID 884); further: nearly all actives have a fitted effect of over 50% in size; further: potency means the concentration at half of the fitted maximal effect
Conditions: recombinant CYP3A4, Luciferin-PPXE luminescence; series mostly up to 57.1 µM
How it was run: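 20 nM human CYP3A4 with 25 uM Luciferin-PPXE (at KM) in 200 mM KPO4, preincubated 10 min with compound; NADPH regeneration started a 60 min RT reaction. Luciferin detected by luminescence, normalized to 57 uM ketoconazole as full inhibition.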

| SMILES | Potency |
| --- | --- |
| CC(CO)NC(=O)C1C=C2c3cccc4[nH]cc(c34)C[C@H]2N(C)C1 (some centres not stated) | inactive |
| CC(=O)OC1C2CCC3C1(CC(O)[C@@]1(O)[C@@H](CC(O)C1(C)C)[C@]3(C)O)C[C@@]2(C)O (some centres not stated) | inactive |
| CCCC/C(C)=C/[C@@H](NP(=O)(c1ccccc1)c1ccccc1)c1ccccc1 | 2.51 µM (active) |
| C=C(CC1(CNP(=O)(c2ccccc2)c2ccccc2)CC1)c1ccccc1 | 3.98 µM (active) |
| CCCC/C=C/[C@@H](NP(=O)(c1ccccc1)c1ccccc1)c1ccccc1OC | 6.31 µM (active) |
| COC(=O)[C@@H]1C[C@@]1(C)[C@@H](NP(=O)(c1ccccc1)c1ccccc1)c1ccccc1 | 7.94 µM (active) |
| CC1(C)C(C(Cl)Cl)C2(Cl)C(Cl)C(Cl)C1(Cl)C2(Cl)Cl (configuration not stated) | 7.94 µM (active) |
| CCC1C2CC3C4N(C)c5ccccc5[C@]45CC(C2C5O)N3C1O (some centres not stated) | inactive |
| C=C(C)c1ccccc1 | inactive |
| COc1ccc(C(=O)O)cc1OC | inactive |
| C[C@@]1([C@@H](NP(=O)(c2ccccc2)c2ccccc2)c2ccccc2)C[C@H]1CCO | 7.94 µM (active) |
| C=C[C@@H]1C[C@@]1(C)[C@@H](NP(=O)(c1ccccc1)c1ccccc1)c1ccccc1 | 10 µM (active) |
| CCC1C(=O)OC[C@H]1Cc1cncn1C (some centres not stated) | 20 µM (active) |
| NC1C[C@H]1c1ccccc1 (some centres not stated) | inactive |

Target: Cytochrome P450 3A4 (Homo sapiens) (UniProt P08684)
Experiment: qHTS Assay for Activators of Cytochrome P450 3A4 (AID 885); further: nearly all actives have a fitted effect of over 65% in size
Conditions: recombinant CYP3A4, Luciferin-PPXE luminescence, 60 min; series mostly up to 57.1 µM
How it was run: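 Human CYP3A4 (20 nM) with Luciferin-PPXE at 25 uM (its KM) in 200 mM KPO4; 10 min compound preincubation, then NADPH regeneration and 60 min reaction at RT. Luciferin read by luminescence; normalized to 57 uM ketoconazole full inhibition.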

| SMILES | Potency |
| --- | --- |
| CC[C@]1(O)CC(O[C@@H]2CC(N(C)C)C(O)C(C)O2)c2c(cc3c(c2O)C(=O)c2c(O)cccc2C3=O)C1C(=O)OC (some centres not stated) | inactive |
| O=P(N[C@@H](c1ccccc1)[C@@H]1C[C@H]1CO)(c1ccccc1)c1ccccc1 | inactive |
| CNNC | inactive |
| OCC(O)Cc1ccc2c(c1)OCO2 (configuration not stated) | inactive |
| CCCC/C=C/[C@@H](NP(=O)(c1ccccc1)c1ccccc1)c1ccccc1OC | inactive |
| COC(=O)[C@]1(C)CC[C@@]2(C)CC[C@@]3(C)C4=CC=C5C(=CC(=O)C(O)=C5C)[C@@]4(C)CC[C@@]3(C)C2C1 (some centres not stated) | inactive |
| C=CCO[C@@H](Cn1ccnc1)c1ccc(Cl)cc1Cl | inactive |

Target: Cytochrome P450 2C19 (Homo sapiens) (UniProt P33261)
Sequence (P33261 whole entry, looked up): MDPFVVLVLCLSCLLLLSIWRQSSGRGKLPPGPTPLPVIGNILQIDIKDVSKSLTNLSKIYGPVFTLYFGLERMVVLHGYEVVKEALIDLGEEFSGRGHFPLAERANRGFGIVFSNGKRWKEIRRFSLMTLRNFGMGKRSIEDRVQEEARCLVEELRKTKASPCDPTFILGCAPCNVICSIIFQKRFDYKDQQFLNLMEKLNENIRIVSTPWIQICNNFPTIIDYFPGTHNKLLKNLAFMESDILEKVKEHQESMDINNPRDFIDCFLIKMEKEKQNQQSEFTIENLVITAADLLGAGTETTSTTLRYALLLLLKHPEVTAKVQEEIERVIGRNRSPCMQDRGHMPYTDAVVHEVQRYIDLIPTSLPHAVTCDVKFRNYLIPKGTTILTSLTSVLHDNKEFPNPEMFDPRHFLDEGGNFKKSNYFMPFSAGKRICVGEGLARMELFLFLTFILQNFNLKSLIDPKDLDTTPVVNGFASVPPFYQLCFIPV
Experiment: qHTS Assay for Inhibitors and Substrates of Cytochrome P450 2C19 (AID 899); further: nearly all actives have a fitted effect of over 60% in size; further: potency means the concentration at half of the fitted maximal effect
Conditions: recombinant CYP2C19, luciferin-H EGE luminescence; series mostly up to 57.1 µM
How it was run: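 Luminescent read-out of luciferin formed from Luciferin-H EGE (10uM, equal to KM). Enzyme 5nM in 50mM KPO4; compound added, 10 min at 37C, then NADPH regenerating system for 60 min at 37C. Full inhibition defined by 57uM ketoconazole.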

| SMILES | Potency |
| --- | --- |
| C[C@@H]1O[C@H](O[C@H]2C[C@@H](O)[C@]3(CO)[C@H]4[C@H](O)C[C@]5(C)[C@@H](C6=CC(=O)OC6)CC[C@@]5(O)[C@H]4CC[C@]3(O)C2)[C@@H](O)[C@H](O)[C@H]1O | inactive |
| COc1ccc2c(c1OC)C(=O)O[C@@H]2[C@H]1c2cc3c(cc2CCN1C)OCO3 | 3.16 µM (active) |
| CCN1C[C@@]2(COC)[C@H](O)C[C@H](OC)[C@@]34[C@@H]5C[C@@]6(O)[C@H](OC(=O)c7ccccc7)[C@H]5[C@@](OC(C)=O)([C@H]([C@@H](OC)[C@H]23)[C@H]14)[C@H](O)[C@@H]6OC | inactive |

Test system: not listed separately
Experiment: Confirmation and Secondary Assay for Modulators of Hemoglobin Beta Chain Splicing at IVS2 654 locus (AID 910);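 further: HeLa cells stably carrying EGFP split by mutant beta-globin IVS2-654 intron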;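 further: potency means the concentration at half of the fitted maximal effect; potency of activators that raise GFP signal by restoring correct splicing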
Conditions: HeLa EGFP-654 splicing reporter, GFP fluorescence, 48 h; series mostly up to 46.1 µM
How it was run: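 HeLa cells stably expressing EGFP interrupted by β-globin IVS2-654 intron, seeded overnight in Opti-MEM/2% FCS, then treated 2 days at 37 °C. Restored splicing read as total peak GFP intensity per well by laser scanning cytometry (488 nm excitation, 500–520 nm emission); 500 nM antisense PNA as control.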

| SMILES | Potency |
| --- | --- |
| CC[C@]1(O)CC(O[C@@H]2CC(N(C)C)C(O)C(C)O2)c2c(cc3c(c2O)C(=O)c2c(O)cccc2C3=O)C1C(=O)OC (some centres not stated) | 15.8 µM (active) |
| CC(CO)NC(=O)C1C=C2c3cccc4[nH]cc(c34)C[C@H]2N(C)C1 (some centres not stated) | inactive |
| COc1c2c(c(CC=C(C)C)c3oc(=O)c(-c4ccc(O)cc4)c(O)c13)OC(C)(C)C=C2 | inactive |
| CNNC | inactive |
| CC(=O)OC1C2CCC3C1(CC(O)[C@@]1(O)[C@@H](CC(O)C1(C)C)[C@]3(C)O)C[C@@]2(C)O (some centres not stated) | inactive |
| OCC(O)Cc1ccc2c(c1)OCO2 (configuration not stated) | inactive |
| CC1(C)C(C(Cl)Cl)C2(Cl)C(Cl)C(Cl)C1(Cl)C2(Cl)Cl (configuration not stated) | inactive |
| COC(=O)[C@]1(C)CC[C@@]2(C)CC[C@@]3(C)C4=CC=C5C(=CC(=O)C(O)=C5C)[C@@]4(C)CC[C@@]3(C)C2C1 (some centres not stated) | inactive |
| CC1CC(C)C(=O)[C@H](C(O)CC2CC(=O)NC(=O)C2)C1 (some centres not stated) | inactive |
| CCC1C2CC3C4N(C)c5ccccc5[C@]45CC(C2C5O)N3C1O (some centres not stated) | inactive |
| COc1ccc(C(=O)O)cc1OC | inactive |
| C=CCN1CC[C@]23c4c5ccc(O)c4OC2C(=O)CC[C@]3(O)C1C5 (some centres not stated) | inactive |
| CCC1C(=O)OC[C@H]1Cc1cncn1C (some centres not stated) | inactive |
| NC1C[C@H]1c1ccccc1 (some centres not stated) | inactive |
